Laboratory results published in PubChem BioAssay AID493170 (National Center for Advancing Translational Sciences (NCATS), 2011).
Results filed as inconclusive are left out. A call without a number means that no potency is given here. Calls of active or inactive are those of the source. The call rests on the fitted dose curve; in most records, active means well fitted inhibition curve with a large enough effect; inconclusive means small, poorly fitted or top-dose-only effect, or effect the other way; inactive means flat fitted curve, though single readings scatter.

What follows are compounds tested against Ubiquitin carboxyl-terminal hydrolase 2 (Homo sapiens) (UniProt O75604) (assay: Ub-rhodamine 110 based assay for inhibitors Ubiquitin-specific Protease USP2a). Conditions: USP2a Ub-rhodamine110 cleavage, fluorescence; series mostly up to 38.3 µM.
In short: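 5 nM USP2a preincubated with compounds for 30 min at RT in 20 mM Tris-HCl pH 8.0, 2 mM CaCl2, 2 mM beta-mercaptoethanol, 0.05% CHAPS. Cleavage of 150 nM Ub-rhodamine 110 read kinetically (Ex 485/Em 531) for 7 min.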
Further: nearly all actives have a fitted effect of over 50% in size.
Potency means the concentration at half of the fitted maximal effect.

Sequence of Ubiquitin carboxyl-terminal hydrolase 2 (Homo sapiens) (O75604 whole entry, looked up): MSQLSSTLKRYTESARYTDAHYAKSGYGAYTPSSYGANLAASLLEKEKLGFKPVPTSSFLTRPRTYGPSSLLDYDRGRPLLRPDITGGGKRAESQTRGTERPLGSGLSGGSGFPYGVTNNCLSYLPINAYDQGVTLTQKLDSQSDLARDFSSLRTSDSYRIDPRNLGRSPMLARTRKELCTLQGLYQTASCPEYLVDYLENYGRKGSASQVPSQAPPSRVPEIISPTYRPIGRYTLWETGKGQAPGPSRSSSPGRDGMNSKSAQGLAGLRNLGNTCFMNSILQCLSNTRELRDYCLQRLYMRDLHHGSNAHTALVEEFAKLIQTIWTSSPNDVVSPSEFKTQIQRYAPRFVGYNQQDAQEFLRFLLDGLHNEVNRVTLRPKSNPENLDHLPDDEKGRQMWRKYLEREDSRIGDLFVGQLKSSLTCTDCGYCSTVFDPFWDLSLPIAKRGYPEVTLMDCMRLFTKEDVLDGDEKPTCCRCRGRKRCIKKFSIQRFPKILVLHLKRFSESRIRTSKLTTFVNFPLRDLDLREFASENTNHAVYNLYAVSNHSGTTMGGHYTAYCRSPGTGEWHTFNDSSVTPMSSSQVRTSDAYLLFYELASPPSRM

With `CNc1sc(C(=O)c2ccc(F)cc2)c(N)c1-c1nc2ccccc2s1` as the compound, how does the Potency read?
Its Potency is “inactive”.

`CCOC(=O)C1CCCN(CC(=O)Nc2c(C(=O)OC)[nH]c3ccc(C)cc23)C1` (stereo not given) was tested. Which Potency did it give?
Its Potency is “inactive”.

For `O=C(CCN1C(=O)/C(=C\c2ccco2)SC1=S)Nc1ccc(C(=O)O)c(O)c1`, which Potency is on record?
Its Potency is 7.94 µM (active).

Which Potency does the source give for `COc1ccc(CN(Cc2cc3cc(C)ccc3[nH]c2=O)C(=O)N(C)C)cc1` here?
Its Potency is “inactive”.

How did the Potency turn out when `CC(C)CC(=O)NC(=S)Nc1nc(-c2ccc(Cl)cc2)cs1` was run?
Its Potency is “inactive”.

`O=C1NC(=Nc2ccccc2)S/C1=C\C=C\c1ccco1` was tested. Which Potency did it give?
The Potency was 5.62 µM (active).

Which Potency does the source give for `Cc1cccc(NC(=S)NCc2ccc3c(c2)cc(C)n3C)c1C` here?
The Potency was “inactive”.

`CCC(C)Cn1c(O)cc2nn(-c3nc4ccccc4s3)c(=O)c-2c1C` (stereo not given) was tested. Which Potency did it give?
Its Potency is 10 µM (active).

Which Potency does the source give for `CCN1C(=O)CSc2ccc(C(=O)NC3CCCCC3)cc21` here?
Its Potency is “inactive”.

How did the Potency turn out when `Cc1ccc(O)c(CC(C)C)n1` was run?
The Potency was “inactive”.

`O=C(O)CC(C(=O)O)N1C(=O)/C(=C/C=C/c2ccco2)SC1=S` (stereo not given) was tested. Which Potency did it give?
Its Potency is “inactive”.

For `COc1ccc(-n2c(=S)[nH]c3cc(C(=O)Nc4cc(OC)c(OC)c(OC)c4)ccc3c2=O)c(OC)c1`, which Potency is on record?
The Potency was “inactive”.

With `O=C1OC[C@@H]2CCCN2C(=O)[C@@H](CC(=O)N(CCO)Cc2ccccc2)C/C=C\C[C@@H]1Cc1ccc(F)cc1` as the compound, how does the Potency read?
The Potency was “inactive”.

With `Cc1ccc(NC(=O)CN2C(=O)N/C(=C/c3ccco3)C2=O)cc1` as the compound, how does the Potency read?
Its Potency is 3.98 µM (active).

For `Oc1c(Cl)cc(Cl)c(Cl)c1Cc1c(O)c(Cl)cc(Cl)c1Cl`, which Potency is on record?
The Potency was 3.16 µM (active).

With `CCN(CC)c1ccc2nc3ccccc3[n+](CC)c2c1` as the compound, how does the Potency read?
Its Potency is “inactive”.

Which Potency does the source give for `COc1ccc(/C=C2\SC(=O)N(CC(=O)Nc3cccc(C)c3)C2=O)cc1O` here?
Its Potency is 8.91 µM (active).

Which Potency does the source give for `O=C(Nc1cccc(-c2nn[nH]n2)c1)c1ccc(Br)s1` here?
Its Potency is “inactive”.

Which Potency does the source give for `CC(=O)c1c(N2CCCC2)[nH]c(-c2ccccc2)nc1=S` here?
Its Potency is “inactive”.

`O=C(Nc1nnc(SCC(=O)N2CCCC2)s1)C1CC(=O)N(c2ccc(F)cc2)C1` (stereo not given) was tested. Which Potency did it give?
The Potency was 11.2 µM (active).

With `CCN(CC)CCNc1nc(-c2ccccc2)c2c(c1C#N)CC(C)(C)OC2` as the compound, how does the Potency read?
The Potency was “inactive”.

With `CCOc1ccc(-c2ccc(/C=C3/C(=N)N4C(C)=CSC4=NC3=O)o2)c([N+](=O)[O-])c1` as the compound, how does the Potency read?
Its Potency is 7.94 µM (active).

How did the Potency turn out when `Cc1ccc(C(=O)C(=S)N2CCOCC2)cc1` was run?
The Potency was “inactive”.

Which Potency does the source give for `CCCCCCCCCCOC(=O)Cn1c(COc2ccccc2OC)[n+](C)c2ccccc21` here?
Its Potency is “inactive”.

With `Cc1nn(C)cc1CNC(=O)c1ccc(Br)o1` as the compound, how does the Potency read?
The Potency was “inactive”.

`O=C(Nc1cccc(Cl)c1)Nc1nnc(CC2=CCCCC2)s1` was tested. Which Potency did it give?
The Potency was “inactive”.

For `CCOc1ccc2nc(NC(=O)Nc3ccccc3)sc2c1`, which Potency is on record?
The Potency was “inactive”.

With `Cc1ccc(CSC2=Nc3ccccc3C3=NC(CC(=O)NCc4ccco4)C(=O)N23)cc1` (stereo not given) as the compound, how does the Potency read?
Its Potency is 8.91 µM (active).

How did the Potency turn out when `O=C(COC(=O)c1cccc(S(=O)(=O)N2CCc3ccccc32)c1)NC1CCS(=O)(=O)C1` (stereo not given) was run?
The Potency was “inactive”.

With `Cc1cccc(NC(=O)NCc2ccc3c(c2)cc(C)n3C)c1` as the compound, how does the Potency read?
The Potency was “inactive”.

With `Cc1cc(SCC(=O)NC2CCCCC2)nc2ccccc12` as the compound, how does the Potency read?
The Potency was “inactive”.

How did the Potency turn out when `COc1ccc2[nH]c(=O)c(CN(C)C(=O)C3CCCCC3)cc2c1` was run?
The Potency was “inactive”.

How did the Potency turn out when `CC(C)(C)NC(=O)CSc1nc(O)cc(=O)n1-c1ccccc1F` was run?
The Potency was “inactive”.

For `COc1cc(NC(=O)COC(=O)CSc2ccccc2F)c(C)cc1[N+](=O)[O-]`, which Potency is on record?
The Potency was “inactive”.

Which Potency does the source give for `O=c1oc2c(CN3CCCCC3)c(O)ccc2c2c1CCCCC2` here?
The Potency was “inactive”.

With `CCOC(=O)c1sc(NC(=O)Nc2ccccc2)cc1C` as the compound, how does the Potency read?
The Potency was “inactive”.

Which Potency does the source give for `CCCCCCCCCCOC(=O)Cn1c(COc2ccc(OC)cc2)[n+](C)c2ccccc21` here?
Its Potency is “inactive”.

For `Cc1ccccc1C(=O)Nc1ccc2nc3n(c(=O)c2c1)CCC3`, which Potency is on record?
The Potency was “inactive”.

`CCOc1ccccc1N(CC(=O)NC(C)(C)C)C(=O)c1ccc(CN2CCOCC2)o1` was tested. Which Potency did it give?
Its Potency is “inactive”.

With `CC(C)(C)C1CCC2(CC1)Nc1cccc3cccc(c13)N2` as the compound, how does the Potency read?
Its Potency is “inactive”.
